Results on 29 compounds are retold here after ChEMBL document CHEMBL2218924, “A broad activity screen in support of a chemogenomic map for kinase signalling research and drug discovery” (Biochem J, 2013).

Structures are written as SMILES.

Sequence of Serine/threonine-protein kinase SIK1 (Homo sapiens) (P57059 whole entry): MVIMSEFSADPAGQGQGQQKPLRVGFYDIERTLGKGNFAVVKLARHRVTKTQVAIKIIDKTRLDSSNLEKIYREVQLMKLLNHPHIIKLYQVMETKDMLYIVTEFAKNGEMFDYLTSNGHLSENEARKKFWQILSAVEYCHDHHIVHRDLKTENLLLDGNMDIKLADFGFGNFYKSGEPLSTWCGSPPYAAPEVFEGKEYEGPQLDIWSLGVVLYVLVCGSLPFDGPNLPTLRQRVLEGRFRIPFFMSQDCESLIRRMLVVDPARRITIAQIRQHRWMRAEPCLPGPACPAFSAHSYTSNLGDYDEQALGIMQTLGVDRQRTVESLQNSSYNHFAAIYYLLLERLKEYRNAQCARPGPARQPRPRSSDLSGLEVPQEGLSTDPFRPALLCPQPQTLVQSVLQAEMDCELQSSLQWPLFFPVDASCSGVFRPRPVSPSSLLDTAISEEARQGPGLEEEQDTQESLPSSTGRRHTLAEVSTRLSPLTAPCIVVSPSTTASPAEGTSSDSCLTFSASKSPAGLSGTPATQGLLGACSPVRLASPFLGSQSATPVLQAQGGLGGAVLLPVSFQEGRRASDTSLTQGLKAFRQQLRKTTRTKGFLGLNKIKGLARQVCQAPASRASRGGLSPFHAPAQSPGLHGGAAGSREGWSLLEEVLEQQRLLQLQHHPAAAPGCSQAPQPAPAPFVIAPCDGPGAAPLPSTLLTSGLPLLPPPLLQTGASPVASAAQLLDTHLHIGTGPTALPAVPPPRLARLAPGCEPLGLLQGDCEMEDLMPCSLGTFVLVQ
Sequence of SRSF protein kinase 1 (Homo sapiens) (Q96SB4 whole entry): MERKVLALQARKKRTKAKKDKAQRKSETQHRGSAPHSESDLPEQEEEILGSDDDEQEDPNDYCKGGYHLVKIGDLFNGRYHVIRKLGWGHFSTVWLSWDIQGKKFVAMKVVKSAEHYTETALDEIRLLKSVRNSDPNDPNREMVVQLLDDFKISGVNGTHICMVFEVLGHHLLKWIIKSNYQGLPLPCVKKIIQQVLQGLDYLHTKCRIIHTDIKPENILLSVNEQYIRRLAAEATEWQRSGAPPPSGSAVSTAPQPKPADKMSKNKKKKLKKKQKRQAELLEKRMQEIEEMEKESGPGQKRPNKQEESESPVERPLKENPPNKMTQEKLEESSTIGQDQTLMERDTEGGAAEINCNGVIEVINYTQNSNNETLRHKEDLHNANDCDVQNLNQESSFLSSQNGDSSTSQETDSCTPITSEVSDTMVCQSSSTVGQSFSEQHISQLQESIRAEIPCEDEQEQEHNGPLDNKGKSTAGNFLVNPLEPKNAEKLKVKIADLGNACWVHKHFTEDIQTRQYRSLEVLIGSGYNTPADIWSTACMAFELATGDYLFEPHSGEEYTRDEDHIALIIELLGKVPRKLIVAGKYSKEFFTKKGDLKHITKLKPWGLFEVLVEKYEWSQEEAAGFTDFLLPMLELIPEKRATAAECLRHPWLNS

The first experiment concerns the target Serine/threonine-protein kinase SIK1 (Homo sapiens) (UniProt P57059). The conditions noted are these: at 10 µM.
Regarding `COc1ccc(COc2ccc(Cc3cnc(N)nc3N)cc2OC)cc1`, the residual activity (in general, the signal under treatment as a percentage of the control signal) was 111%.
On the same count and under the same terms, then `Cn1c2ccccc2c2c3c(c4c5ccccc5n(CCC#N)c4c21)CNC3=O`, with 24%; and `c1ccc(-c2cnc(Nc3ccc(OCCN4CCCC4)cc3)s2)cc1`, with 10%; and `NCCNc1ncc(C(N)=O)c(Nc2cccc(C(F)(F)F)c2)n1`, with 20%.
As to `Nc1ncnc2c1cnn2-c1ccccc1`, the residual activity came to 138%.
The same measure, in the same setting: to `Nc1nccc(-c2c(-c3ccc(F)cc3)ncn2C2CCNCC2)n1` belongs 54%.
On to `COc1ccc(-c2cnc3c(-c4ccsc4)cnn3c2)cc1`, for which the residual activity worked out at 2%.
Turning to `CC(C)[C@H](CO)Nc1nc(Nc2cc(N)cc(Cl)c2)c2ncn(C(C)C)c2n1`, the residual activity is 18%.
The same measure, in the same setting: then `O=C1C(Cl)=C(N2C(=O)CCC2=O)C(=O)c2ccccc21`, with 98%; and `Oc1cccc(-c2nc(N3CCOCC3)c3oc4ncccc4c3n2)c1`, with -1%; and `N#C/C(=C1/Nc2ccccc2S1)c1ccnc(NCCc2cccnc2)n1`, with 78%.
As for `O=C1NC(=O)C(c2cn(CCCn3ccnc3)c3ccccc23)=C1Nc1ccccc1`, the residual activity amounted to 36%.
On the same count and under the same terms, then `O=C1Cc2c([nH]c3ccc(Br)cc23)-c2ccccc2N1`, with 36%; and `O=C1NC(=O)C(c2cn(CCCO)c3ncccc23)=C1c1cnccn1`, with 84%; and `O=C(c1ccccc1)c1ccc(N2CCOCC2)cc1O`, with 95%.
Still for that read-out and setting: to `O=C(Nc1nc2ccccc2n1CCN1CCOCC1)c1cccc([N+](=O)[O-])c1` belongs 73%.

A further experiment addresses SRSF protein kinase 1 (Homo sapiens) (UniProt Q96SB4). The conditions noted are these: at 1 µM.
Regarding `Cc1cc(C)c(/C=C2\C(=O)Nc3ccccc32)[nH]1`, the residual activity was 104%.
`CN(C)S(=O)(=O)c1ccc2c(c1)/C(=C/c1cc3c([nH]1)CCCC3)C(=O)N2`: the residual activity was 20%.
On to `COc1cc2nccc(Oc3ccc(NC(=O)Nc4cc(C)on4)c(Cl)c3)c2cc1OC`, for which the residual activity amounted to 98%.
On the same count and under the same terms, to `COc1cc2ncnc(Nc3cccc(Cl)c3)c2cc1OC` belongs 101%.

For another experiment the target is unchanged. The conditions noted are these: at 10 µM.
`O=C(NC(NC(=S)Nc1ccc(F)c([N+](=O)[O-])c1)C(Cl)(Cl)Cl)C(c1ccccc1)c1ccccc1` (stereo unspecified): the residual activity came out at 92%.
In the case of `Fc1ccc(-c2nc3n(c2-c2ccncc2)CCS3)cc1`, the residual activity is 93%.
Same read-out and setting: then `CN(C)S(=O)(=O)c1ccc2c(c1)/C(=C/c1cc3c([nH]1)CCCC3)C(=O)N2`, with 8%; and `COc1cc2ncnc(Nc3cccc(Cl)c3)c2cc1OC`, with 108%.

For a further experiment, the target named is SRSF protein kinase 2 (Homo sapiens) (UniProt P78362). The conditions noted are these: at 1 µM.
Sequence of SRSF protein kinase 2 (Homo sapiens) (P78362 whole entry, looked up): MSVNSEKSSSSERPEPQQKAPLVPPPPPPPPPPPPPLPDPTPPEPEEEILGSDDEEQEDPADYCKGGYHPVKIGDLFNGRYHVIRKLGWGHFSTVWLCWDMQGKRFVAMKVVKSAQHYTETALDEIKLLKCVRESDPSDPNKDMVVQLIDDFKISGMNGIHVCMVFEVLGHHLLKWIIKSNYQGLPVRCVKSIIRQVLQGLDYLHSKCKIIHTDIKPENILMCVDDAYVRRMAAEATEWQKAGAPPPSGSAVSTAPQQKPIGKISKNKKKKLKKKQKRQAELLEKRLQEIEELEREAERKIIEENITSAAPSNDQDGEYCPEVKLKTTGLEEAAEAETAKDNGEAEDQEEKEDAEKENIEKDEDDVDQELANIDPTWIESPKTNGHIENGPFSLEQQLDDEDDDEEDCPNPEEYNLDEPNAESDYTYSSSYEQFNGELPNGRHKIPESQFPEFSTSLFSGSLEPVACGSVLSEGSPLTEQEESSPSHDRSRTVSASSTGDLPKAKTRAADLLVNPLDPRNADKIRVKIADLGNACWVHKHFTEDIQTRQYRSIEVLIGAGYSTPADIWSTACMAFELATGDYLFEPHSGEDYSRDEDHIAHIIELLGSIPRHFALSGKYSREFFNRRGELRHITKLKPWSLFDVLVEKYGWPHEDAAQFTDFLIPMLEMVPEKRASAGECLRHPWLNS
`NC(=O)c1ccc(-c2nc(-c3ccc4c(c3)OCCO4)c(-c3ccccn3)[nH]2)cc1`: the residual activity came to 91%.
Take `CN(C)S(=O)(=O)c1ccc2c(c1)/C(=C/c1cc3c([nH]1)CCCC3)C(=O)N2`: the residual activity is 34%.
For `O=C(CCCc1ccc(-c2ccccc2F)cc1)Nc1ccc(O)cc1`, the residual activity came to 106%.
The same measure, in the same setting: to `O=C1Nc2ccccc2/C1=C\c1c(Cl)[nH]c2ccccc12` belongs 100%; to `COc1cc2nccc(Oc3ccc(NC(=O)Nc4cc(C)on4)c(Cl)c3)c2cc1OC`, 99%.
On the same count and under the same terms, then `COc1cc2ncnc(Nc3cccc(Cl)c3)c2cc1OC`, with 104%; and `O=C(c1ccccc1)c1ccc(N2CCOCC2)cc1O`, with 100%.
Still for that read-out and setting: to `O=C(Nc1nc2ccccc2n1CCN1CCOCC1)c1cccc([N+](=O)[O-])c1` belongs 79%.

The next experiment has the same target. The note with it: at 10 µM.
On to `N#Cc1c(NC(=O)c2cccc3ccccc23)sc2c1CCCC2`, for which the residual activity is 92%.
Same read-out and setting: to `NC(=O)c1ccc(-c2nc(-c3ccc4c(c3)OCCO4)c(-c3ccccn3)[nH]2)cc1` belongs 95%.
Still for that read-out and setting: to `O=C(NC(NC(=S)Nc1ccc(F)c([N+](=O)[O-])c1)C(Cl)(Cl)Cl)C(c1ccccc1)c1ccccc1` (stereo unspecified) belongs 98%.
The same measure, in the same setting: to `Nc1ncnc2c1cnn2-c1ccccc1` belongs 97%; to `Fc1ccc(-c2nc3n(c2-c2ccncc2)CCS3)cc1`, 79%.
With `CN(C)S(=O)(=O)c1ccc2c(c1)/C(=C/c1cc3c([nH]1)CCCC3)C(=O)N2`, the residual activity came out at 14%.
Same read-out and setting: to `Nc1nccc(-c2c(-c3ccc(F)cc3)ncn2C2CCNCC2)n1` belongs 70%; to `O=C(CCCc1ccc(-c2ccccc2F)cc1)Nc1ccc(O)cc1`, 100%.
For `O=C1Nc2ccccc2/C1=C\c1c(Cl)[nH]c2ccccc12`, the residual activity amounted to 83%.
Consider `COc1ccc(CNC(=O)Nc2ncc([N+](=O)[O-])s2)cc1`, for which the residual activity amounted to 78%.
Turning to `O=C1C(Cl)=C(N2C(=O)CCC2=O)C(=O)c2ccccc21`, the residual activity amounted to 88%.
Take `CC(C)N(CCC(=O)c1ccc2ccccc2c1)Cc1ccccc1`: the residual activity amounted to 85%.
On to `O=C(c1ccccc1)c1ccc(N2CCOCC2)cc1O`, for which the residual activity worked out at 94%.
`O=C(Nc1nc2ccccc2n1CCN1CCOCC1)c1cccc([N+](=O)[O-])c1`: the residual activity amounted to 74%.

The next experiment deals with Serine/threonine-protein kinase 33 (Homo sapiens) (UniProt Q9BYT3). The conditions noted are these: at 1 µM.
Sequence of Serine/threonine-protein kinase 33 (Homo sapiens) (Q9BYT3 whole entry, looked up): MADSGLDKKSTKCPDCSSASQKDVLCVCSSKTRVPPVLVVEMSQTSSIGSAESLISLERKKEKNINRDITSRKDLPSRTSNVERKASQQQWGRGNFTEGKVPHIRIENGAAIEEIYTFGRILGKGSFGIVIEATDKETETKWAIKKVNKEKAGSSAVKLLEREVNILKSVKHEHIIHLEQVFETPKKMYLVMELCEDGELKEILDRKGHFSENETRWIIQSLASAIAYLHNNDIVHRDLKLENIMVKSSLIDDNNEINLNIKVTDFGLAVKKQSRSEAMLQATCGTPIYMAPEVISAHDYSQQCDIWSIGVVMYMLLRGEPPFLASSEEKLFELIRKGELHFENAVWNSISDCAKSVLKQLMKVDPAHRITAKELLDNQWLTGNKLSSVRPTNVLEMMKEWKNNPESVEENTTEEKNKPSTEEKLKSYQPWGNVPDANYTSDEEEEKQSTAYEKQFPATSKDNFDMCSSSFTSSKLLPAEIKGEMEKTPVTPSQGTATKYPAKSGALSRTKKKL
Regarding `Cc1cc(C)c(/C=C2\C(=O)Nc3ccccc32)[nH]1`, the residual activity was determined as 69%.
On the same count and under the same terms, to `O=C(NC(NC(=S)Nc1ccc(F)c([N+](=O)[O-])c1)C(Cl)(Cl)Cl)C(c1ccccc1)c1ccccc1` (stereo unspecified) belongs 98%; to `Cn1c2ccccc2c2c3c(c4c5ccccc5n(CCC#N)c4c21)CNC3=O`, 6%.
On the same count and under the same terms, then `Nc1ncnc2c1cnn2-c1ccccc1`, with 97%; and `CN(C)S(=O)(=O)c1ccc2c(c1)/C(=C/c1cc3c([nH]1)CCCC3)C(=O)N2`, with 85%; and `O=C(CCCc1ccc(-c2ccccc2F)cc1)Nc1ccc(O)cc1`, with 100%.
The same measure, in the same setting: to `O=C1Nc2ccccc2/C1=C\c1c(Cl)[nH]c2ccccc12` belongs 99%; to `COc1ccc(-c2cnc3c(-c4ccsc4)cnn3c2)cc1`, 95%.
As for `CC(C)[C@H](CO)Nc1nc(Nc2cc(N)cc(Cl)c2)c2ncn(C(C)C)c2n1`, the residual activity came out at 96%.
On the same count and under the same terms, then `COc1cc2nccc(Oc3ccc(NC(=O)Nc4cc(C)on4)c(Cl)c3)c2cc1OC`, with 81%.
As to `O=C1NC(=O)C(c2cn(CCCn3ccnc3)c3ccccc23)=C1Nc1ccccc1`, the residual activity was found to be 75%.
On to `O=C1Cc2c([nH]c3ccc(Br)cc23)-c2ccccc2N1`, for which the residual activity turned out to be 97%.
Same read-out and setting: then `O=C(c1ccccc1)c1ccc(N2CCOCC2)cc1O`, with 89%.
Take `O=C(Nc1nc2ccccc2n1CCN1CCOCC1)c1cccc([N+](=O)[O-])c1`: the residual activity stood at 83%.
Still for that read-out and setting: then `CCN1/C(=C/C(C)=O)Sc2ccc(OC)cc21`, with 82%.
